# Laboratory results taken from the supplement of paper PMC8728848.
# The sample as a whole holds a higher share of the strongest signals than the screen did.
# Legend:
# Assay in all cases: glycan array binding signal (z-score within array); higher = stronger binding
# Conditions in all cases: glycan notation: IUPAC condensed, linker removed
# [1] = target: Fuc(a1-2)Gal(b1-3)GlcNAc(b1-2)Man(a1-3)[Fuc(a1-2)Gal(b1-3)GlcNAc(b1-2)Man(a1-6)]Man(b1-4)GlcNAc(b1-4)GlcNAc
# Outline: (§1)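 Columns mapping to the same glycan were averaged after glycan names were converted to IUPAC-condensed notation. The data come from 3228 arrays in the Consortium for Functional Glycomics database, limited to those with an available protein sequence. Binding is reported as a within-array Z-score averaged across arrays of one protein sequence and across linkers.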
# [2] = target: Fuc(a1-2)Gal(b1-3)[Fuc(a1-4)]GlcNAc
# Outline: as §1
# [3] = target: Fuc(a1-2)Gal(b1-4)GlcNAc(b1-2)Man
# Outline: as §1
# [4] = target: Fuc(a1-2)Gal(b1-4)[Fuc(a1-3)]GlcNAc(b1-3)[Neu5Ac(a2-6)Gal(b1-4)GlcNAc(b1-6)]Gal(b1-4)Glc
# Outline: as §1
# [5] = target: Fuc(a1-3)[Gal(b1-4)]GlcNAc(b1-3)GalNAc
# Outline: as §1
# [6] = target: Fuc(a1-3)[Gal3S(b1-4)]GlcNAc6S
# Outline: as §1
# Gal(a1-3)Gal(b1-3)GlcNAc = target: Gal(a1-3)Gal(b1-3)GlcNAc
# Outline: as §1
# [7] = target: Gal(a1-3)Gal(b1-3)[Fuc(a1-4)]GlcNAc(b1-2)Man(a1-3)[Gal(a1-3)Gal(b1-3)[Fuc(a1-4)]GlcNAc(b1-2)Man(a1-6)]Man(b1-4)GlcNAc(b1-4)GlcNAc
# Outline: as §1
# Gal(a1-3)GalNAc = target: Gal(a1-3)GalNAc
# Outline: as §1
# Gal(a1-4)Gal(b1-4)Glc = target: Gal(a1-4)Gal(b1-4)Glc
# Outline: as §1
# Gal(b1-3)Gal(b1-4)GlcNAc = target: Gal(b1-3)Gal(b1-4)GlcNAc
# Outline: as §1
# [8] = target: Gal(b1-3)GlcNAc(b1-3)Gal(b1-4)[Fuc(a1-3)]GlcNAc(b1-6)[Gal(b1-3)GlcNAc(b1-3)]Gal(b1-4)Glc
# Outline: as §1
# [9] = target: Gal(b1-3)[Fuc(a1-4)]GlcNAc(b1-3)Gal(b1-3)[Fuc(a1-4)]GlcNAc
# Outline: as §1
# [10] = target: Gal(b1-4)GlcNAc(b1-2)Man(a1-6)[GlcNAc(b1-2)Man(a1-3)]Man(b1-4)GlcNAc(b1-4)GlcNAc
# Outline: as §1
# [11] = target: Gal(b1-4)GlcNAc(b1-3)Gal(b1-4)GlcNAc
# Outline: as §1
# [12] = target: Gal(b1-4)GlcNAc(b1-3)Gal(b1-4)GlcNAc(b1-2)[Gal(b1-4)GlcNAc(b1-3)Gal(b1-4)GlcNAc(b1-6)]Man(a1-6)[Gal(b1-4)GlcNAc(b1-3)Gal(b1-4)GlcNAc(b1-2)Man(a1-3)]Man(b1-4)GlcNAc(b1-4)GlcNAc
# Outline: as §1
# [13] = target: Gal(b1-4)GlcNAc(b1-3)Gal(b1-4)GlcNAc(b1-2)[Gal(b1-4)GlcNAc(b1-3)Gal(b1-4)GlcNAc(b1-6)]Man(a1-6)[Gal(b1-4)GlcNAc(b1-3)Gal(b1-4)GlcNAc(b1-2)Man(a1-3)]Man(b1-4)GlcNAc(b1-4)[Fuc(a1-6)]GlcNAc
# Outline: as §1
# [14] = target: Gal(b1-4)GlcNAc(b1-3)Gal(b1-4)GlcNAc(b1-3)Gal(b1-4)GlcNAc(b1-2)Man(a1-3)[Gal(b1-4)GlcNAc(b1-3)Gal(b1-4)GlcNAc(b1-3)Gal(b1-4)GlcNAc(b1-2)Man(a1-6)]Man(b1-4)GlcNAc(b1-4)[Fuc(a1-6)]GlcNAc
# Outline: as §1
# [15] = target: Gal(b1-4)GlcNAc(b1-3)Gal(b1-4)GlcNAc(b1-3)Gal(b1-4)GlcNAc(b1-3)Gal(b1-4)GlcNAc(b1-3)Gal(b1-4)GlcNAc(b1-2)Man(a1-3)[Gal(b1-4)GlcNAc(b1-3)Gal(b1-4)GlcNAc(b1-3)Gal(b1-4)GlcNAc(b1-3)Gal(b1-4)GlcNAc(b1-3)Gal(b1-4)GlcNAc(b1-2)Man(a1-6)]Man(b1-4)GlcNAc(b1-4)GlcNAc
# Outline: as §1
# [16] = target: Gal(b1-4)GlcNAc(b1-3)Gal(b1-4)GlcNAc(b1-3)[Gal(b1-4)GlcNAc(b1-3)Gal(b1-4)GlcNAc(b1-6)]GalNAc
# Outline: as §1
# [17] = target: Gal(b1-4)GlcNAc(b1-3)[Fuc(a1-3)GlcNAc(b1-6)]Gal(b1-4)Glc
# Outline: as §1
# [18] = target: Gal(b1-4)GlcNAc(b1-6)[Gal(b1-3)]GalNAc
# Outline: as §1
# Gal3S(b1-3)GlcNAc = target: Gal3S(b1-3)GlcNAc
# Outline: as §1
# [19] = target: Gal3S(b1-3)[Fuc(a1-4)]GlcNAc
# Outline: as §1
# [20] = target: Gal3S(b1-4)[Fuc(a1-3)]Glc6S
# Outline: as §1
# [21] = target: Gal3S(b1-4)[Fuc(a1-3)]GlcNAc6S
# Outline: as §1
# Gal3S6S(b1-4)GlcNAc6S = target: Gal3S6S(b1-4)GlcNAc6S
# Outline: as §1
binder,measurement,setting,value
EULS2 M2 (Oryza sativa) (protein) MVYCRANPNYAMTARNGAVVLAPANPKDEYQHWIKDMRWSTSIKDEEGYPAFALVNKATGQAIKHSLGQSHPVRLVPYNPEVMDESVLWTESRDVGNGFRCIRMVNNIYLNFDAFHGDKYHGGVRDGTDIVLWKLCEGDSQRWKIQPYYILEQKLISEEDLNSAVDHHHHHH,glycan array binding signal (z-score),[1],2.57
same,glycan array binding signal (z-score),[2],0.051
same,glycan array binding signal (z-score),[3],-0.221
same,glycan array binding signal (z-score),[4],-0.288
same,glycan array binding signal (z-score),[5],-0.239
same,glycan array binding signal (z-score),[6],0.046
same,glycan array binding signal (z-score),Gal(a1-3)Gal(b1-3)GlcNAc,6.13
same,glycan array binding signal (z-score),[7],0.228
same,glycan array binding signal (z-score),Gal(a1-3)GalNAc,-0.346
same,glycan array binding signal (z-score),Gal(a1-4)Gal(b1-4)Glc,-0.552
same,glycan array binding signal (z-score),Gal(b1-3)Gal(b1-4)GlcNAc,-0.911
same,glycan array binding signal (z-score),[8],-0.897
same,glycan array binding signal (z-score),[9],-0.418
same,glycan array binding signal (z-score),[10],-0.086
same,glycan array binding signal (z-score),[11],0.298
same,glycan array binding signal (z-score),[12],1.3
same,glycan array binding signal (z-score),[13],0.142
same,glycan array binding signal (z-score),[14],-0.152
same,glycan array binding signal (z-score),[15],2.79
same,glycan array binding signal (z-score),[16],-0.129
same,glycan array binding signal (z-score),[17],-0.485
same,glycan array binding signal (z-score),[18],0.142
same,glycan array binding signal (z-score),Gal3S(b1-3)GlcNAc,-0.359
same,glycan array binding signal (z-score),[19],-0.012
same,glycan array binding signal (z-score),[20],0.271
same,glycan array binding signal (z-score),[21],3.8
same,glycan array binding signal (z-score),Gal3S6S(b1-4)GlcNAc6S,13.3
